Mtb FBA inh: Mtb fructose-bisphosphate aldolase inhibition. P9WQA3. purified M. tuberculosis FBA, fluorescence read-out. inhibition, % at 1 µM. 360,000 tested, 2.3% active; in the data active = inhibition above about 27%
Target sequence (P9WQA3 whole entry, looked up): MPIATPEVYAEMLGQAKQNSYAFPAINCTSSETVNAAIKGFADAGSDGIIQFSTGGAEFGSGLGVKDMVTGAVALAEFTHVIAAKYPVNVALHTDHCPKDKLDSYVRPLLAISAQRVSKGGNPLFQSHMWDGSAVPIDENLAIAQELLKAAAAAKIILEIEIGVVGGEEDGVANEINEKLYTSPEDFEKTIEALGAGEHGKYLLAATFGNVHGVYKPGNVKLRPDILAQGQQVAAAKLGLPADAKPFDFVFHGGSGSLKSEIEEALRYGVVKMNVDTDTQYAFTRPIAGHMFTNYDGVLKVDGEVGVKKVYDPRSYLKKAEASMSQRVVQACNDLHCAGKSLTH
CCHFV vOTU inh: blocks the CCHF virus ovarian tumor domain protease; AID 651958; CCHFV vOTU protease, Pep-AMC fluorescence; inhibition, % at 11.5 µM; 370,000 tested, 0.55% active
Mtb bLac sens: beta-lactam sensitization of Mtb H37Rv; M. tuberculosis H37Rv growth with meropenem, percent inhibition; inhibition, % at 25 µM; 330,000 tested, 0.27% active; call rule not given here;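 also: growth measured after seven days incubation then overnight dye step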
MazF activator: activators of E. coli MazEF toxin-antitoxin RNase; AID 504720; P0AE70; FAM/BHQ RNA-DNA oligo cleavage fluorescence, 5 h; 350,000 tested, 0.32% active; activation, % at 20 µM; in the data active = activation above about 50%
Target sequence (P0AE70 whole entry, looked up): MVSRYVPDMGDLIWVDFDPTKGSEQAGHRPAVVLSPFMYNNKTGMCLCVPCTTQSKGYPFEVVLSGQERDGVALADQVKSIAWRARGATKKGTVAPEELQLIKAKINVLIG
GDH-TPI counter: inhibits GDH-TPI coupling enzymes, artifact for Mtb FBA screen. GDH-TPI coupled enzyme counterscreen, NADH absorbance. inhibition, % at 4.8 µM. 360,000 tested, 1.2% active. AID 588335
Of the large screens only hits and unclear results are named; the others gave an inactive call. The list is not random: actives were taken first. Their share in the collection is about 4%. Rule as the data show it, unless noted: active = inhibition above about 30%; inactive = the rest.

C[n+]1ccccc1/C=C/c1ccc([N+](=O)[O-])cc1	Mtb bLac sens inconclusive, GDH-TPI counter 34.6
O=[N+]([O-])c1cccc(/C=C/c2nc[nH]c2[N+](=O)[O-])c1	GDH-TPI counter 42
CCOC(=O)CSc1nc2ccccc2c(=O)n1Cc1ccco1	none
N#C/C(=C\C=C\c1ccccc1)C(=O)NCc1ccco1	GDH-TPI counter 63
COc1cc(C(=O)NN=Cc2ccc(N(C)C)cc2)cc(OC)c1OC	GDH-TPI counter 42 (no result: Mtb bLac sens)
CCc1ccc(NC2=CC(=O)CC(C)(C)C2)cc1	none
COc1cccc(/C=N/NC(=O)c2cc3c(OC)cccc3[nH]2)c1OC	none
O=C(O)c1cc2c(s1)-c1ccccc1CC2	Mtb FBA inh 191, GDH-TPI counter 52
OC1OC2COC(c3ccccc3)OC2C(O)C1O (stereo not given)	none (no result: Mtb FBA inh, Mtb bLac sens, MazF activator, GDH-TPI counter)
Cc1ccc(-n2c(O)c(C=Nc3ccccc3-c3n[nH]c(=S)[nH]c3=O)c3ccccc3c2=O)cc1C	none (no result: Mtb bLac sens)
O=C(c1ccco1)N1CCN(C(=O)c2ccco2)CC1	none (no result: Mtb bLac sens, MazF activator, GDH-TPI counter)
CCOc1cc(/C=N/Nc2nc(N3CCCC3)nc(N3CCCC3)n2)ccc1O	GDH-TPI counter 36
COc1cc(/C=N/Nc2nc(C)cc(C)n2)cc(OC)c1OC	none
O=C(c1csc2c1CCCC2)N1CCN(c2ccc(F)cc2)CC1	MazF activator 53
O=C(CCN1CCN(c2ccccc2)CC1)N/N=C/c1ccc([N+](=O)[O-])o1	GDH-TPI counter 38
COc1ccc(C(=O)c2oc3ccccc3c2NC(C)=O)cc1	GDH-TPI counter 33
CCOC(=O)c1c[nH]n(-c2ccccc2)c1=O	none
CCOC(=O)C1CCN(C(=O)c2cc3c(=O)n4ccccc4nc3s2)CC1	Mtb FBA inh 159
COC(=O)C1=C(CCc2ccccc2)NC(=O)NC1c1ccc(Br)cc1 (stereo not given)	none
O=C(NNC(=O)c1ccccc1O)c1ccc(Br)cc1	none
O=C(Nc1nnc(-c2ccncc2)o1)c1cccc(N2C(=O)CCC2=O)c1	GDH-TPI counter 37.8
COC(=O)[C@]12C[C@H](CC(=O)N3CCN(C(=O)C4CC4)CC3)C(=O)N(CCc3ccc(OC)c(OC)c3)C1=C[C@H](C(C)(C)C)O[C@@H]2C	none (no result: Mtb FBA inh, Mtb bLac sens, MazF activator, GDH-TPI counter)
CN(CCO)c1cccc2c1S(=O)(=O)N(Cc1cn(Cc3ccccc3C(F)(F)F)nn1)Cc1ccccc1O2	none (no result: Mtb FBA inh, Mtb bLac sens, MazF activator, GDH-TPI counter)
CC(C)CCNc1nc(N)c([N+](=O)[O-])c(NCCO)n1	GDH-TPI counter 50
COc1cc2sc3ccc(C#CC4(O)CCCCC4)cc3c(=O)c2cc1OC	none
Cc1noc(C)c1S(=O)(=O)N(C)C[C@@H]1OCc2cnnn2CCCC(=O)N([C@@H](C)CO)C[C@@H]1C	none (no result: Mtb FBA inh, Mtb bLac sens, MazF activator, GDH-TPI counter)
CCCCc1cc(=O)oc2c(CN3CCCC3)c(O)c(Cl)cc12	Mtb FBA inh active
Cc1ccc2nc3cc([N+](=O)[O-])cc([N+](=O)[O-])c3cc2c1	MazF activator 354.2 (no result: Mtb bLac sens)
CC(NC(=O)CCNS(=O)(=O)c1ccccc1)c1ccccc1 (stereo not given)	none
COc1ccccc1Oc1c(C)oc2c(CN3CCN(C)CC3)c(O)ccc2c1=O	none (no result: Mtb FBA inh, MazF activator, GDH-TPI counter)
CCN1CCCCC(NC(C)=O)C1=O (stereo not given)	none (no result: Mtb FBA inh, Mtb bLac sens, MazF activator, GDH-TPI counter)
CC1(C)CC(=O)C=C(Nc2ccc(S(N)(=O)=O)cc2)C1	GDH-TPI counter 38.1
Cc1ccc2c(c1)c1ncnc(N3CCC4(CC3)OCCO4)c1n2C	none (no result: Mtb FBA inh, Mtb bLac sens, MazF activator, GDH-TPI counter)
CN(C)c1ccc(-c2nn3c(-c4ccco4)nnc3s2)cc1	none (no result: Mtb FBA inh, Mtb bLac sens, MazF activator, GDH-TPI counter)
Cc1ccc2nc3sc(C(=O)NCc4ccco4)c(N)c3cc2c1	MazF activator 82
CN(C(=O)c1ccccn1)c1nnc(-c2cnccn2)s1	none
O=C(O)C/C(=C\c1cccc(NC(=O)c2ccccc2Cl)c1)c1nc2ccccc2s1	none
CC1CC(=O)C2=C(C1)Nc1nc3ccccc3n1C2c1cccnc1 (stereo not given)	Mtb FBA inh 165
c1ccc2c(c1)-c1nc3ccccc3cc1C2N1CCCCC1 (stereo not given)	none (no result: Mtb bLac sens)
O=C(Nc1ccc2nn(-c3ccccc3)nc2c1)c1ccco1	GDH-TPI counter 33
O=C(CSc1nc2ccccc2o1)NN=C/C=C/c1ccccc1	none (no result: Mtb FBA inh, Mtb bLac sens, MazF activator, GDH-TPI counter)
Cc1cc(N2CCOCC2)nc2ccc(NC(=S)NCCC(C)C)cc12	Mtb FBA inh 28
CCOc1cc(S(=O)(=O)NCCc2cccc(C)c2)c(OCC)cc1-n1cnnn1	Mtb FBA inh 40.5
Cc1c(NC(=O)CSc2ccc(Cl)cc2)cccc1-c1nc2cc(Cl)ccc2o1	MazF activator 129
Cc1cc(C(=O)N/N=C/C=C/c2ccc3c(c2)OCO3)n[nH]1	GDH-TPI counter 50
Cc1c(CC(=O)O)c(=O)oc2c(C)c(OCc3nn[nH]n3)ccc12	Mtb FBA inh 147.4
COc1cccc(/C=N/NC(=O)c2cc3c(OC)c(OC)ccc3[nH]2)c1OC	GDH-TPI counter 33.0 (no result: Mtb bLac sens)
CC(C)(C)n1nnnc1C(c1cc2cc3c(cc2[nH]c1=O)OCCO3)N1CCSCC1 (stereo not given)	Mtb FBA inh 33.7
CCOc1cccc(-c2nnc3n2N=C(c2ccc(OC)cc2)CS3)c1	none (no result: Mtb FBA inh, Mtb bLac sens, MazF activator, GDH-TPI counter)
CCOP(=O)(OCC)c1nc(-c2ccc(C)cc2)oc1N1CCOCC1	Mtb FBA inh 169
COc1cccc(-c2cc(=O)c3cc(NC(C)=O)ccc3[nH]2)c1	Mtb FBA inh 115
Cc1c(-c2ccccc2)c(=O)oc2cc(O)ccc12	Mtb FBA inh active
COc1cc(/C=C/C(=O)Nc2ccc(C(C)=O)cc2)cc(OC)c1OC	GDH-TPI counter 45.2
C=CCNC(=S)N/N=C/c1ccc(-c2ccc(Br)cc2)o1	none
C=CCNc1nc(Cl)nc(Nc2cc(Cl)ccc2OC)n1	MazF activator 58
COC(CSc1nc(N)c2c3c(sc2n1)CN(C)CC3)OC	Mtb FBA inh 181, GDH-TPI counter 36
O=C(C(=O)N1CCC(CNC(=O)c2sc3ccccc3c2Cl)CC1)c1cccs1	none (no result: Mtb FBA inh, Mtb bLac sens, MazF activator, GDH-TPI counter)
N#CC(c1ccc(O)cc1)N1CCN(C(C#N)c2ccc(O)cc2)CC1 (stereo not given)	GDH-TPI counter 82.1 (no result: Mtb bLac sens)
COc1ccc(COC(=O)Oc2ccc(CNC(C)=O)cc2OC)c([N+](=O)[O-])c1	none
Cc1c(C)c2ccc(OCC(=O)Nc3nccs3)cc2oc1=O	Mtb FBA inh 65
O=S1(=O)CC2c3ccc(F)cc3CN2CN1Cc1ccc(F)cc1 (stereo not given)	none (no result: Mtb FBA inh, Mtb bLac sens, MazF activator, GDH-TPI counter)
O=C(Nc1ccc(Cl)c(Cl)c1)C1CCCN1S(=O)(=O)c1cccc2cccnc12 (stereo not given)	none (no result: Mtb FBA inh, Mtb bLac sens, MazF activator, GDH-TPI counter)
CC(=O)c1ccc(N2CCN(C(=O)CCCc3nc4ccccc4s3)CC2)cc1	GDH-TPI counter 32
C#CCn1cc(/C=N/NC(=O)c2cc3ccccc3o2)c2ccccc21	GDH-TPI counter 32
